Reference: paper PMC11062922 (Nature Chemical Biology, 2023)
Read-outs that look alike come from different tables or passages of the source.

What was measured:
Set-up in all cases: species or system human, MV4-11 + K-562 + COLO205 + SK-N-BE2 + OVCAR-8
[1] = test system: AKT3; settings: read-out: apparent Kd, n = 1
[2] = test system: EPHA2; settings: read-out: apparent Kd, n = 1
[3] = test system: NLK; settings: read-out: apparent Kd, n = 1
[4] = test system: PTK6; settings: read-out: apparent Kd, n = 1
[5] = test system: T1, DJA1; settings: read-out: apparent Kd, compound concentrations: 100 nM and 1000 nM (sheet 'Samples'), n = 1
T1 construct: gene DNAJA1

[6] = test system: NQO2; settings: read-out: apparent Kd, compound concentrations: 100 nM and 1000 nM (sheet 'Samples'), n = 1
[7] = test system: PIK3CA; settings: read-out: apparent Kd, compound concentrations: 100 nM and 1000 nM (sheet 'Samples'), n = 1
[8] = test system: PAK6; settings: read-out: apparent Kd; compound concentrations: 100 nM and 1000 nM (sheet 'Samples'), CATDS: 1.7508305071041501E-2; n = 1
[9] = test system: CIT; settings: read-out: apparent Kd; compound concentrations:100 nM and 1000 nM (sheet 'Samples'); n = 1
[10] = test system: PRKG1; settings: read-out: apparent Kd; compound concentrations:100 nM and 1000 nM (sheet 'Samples'); n = 1
[11] = test system: CDC7; settings: read-out: apparent Kd; compound concentrations:100 nM and 1000 nM (sheet 'Samples'); n = 1
[12] = test system: CDK6; settings: read-out: apparent Kd; compound concentrations:100 nM and 1000 nM (sheet 'Samples'); n = 1
[13] = test system: AKT2; settings: read-out: apparent Kd; compound concentrations: 100 nM and 1000 nM (sheet 'Samples'), CATDS: 3.9720416292935899E-2; n = 1
[14] = test system: SRC; settings: read-out: apparent Kd; compound concentrations: 100 nM and 1000 nM (sheet 'Samples'), CATDS: 5.0295032408805701E-2; n = 1
[15] = compound concentrations:100 nM and 1000 nM (sheet 'Samples')

Q: What does the source list for CS(=O)(=O)CCn1c(=O)c(Oc2ccc(F)cc2F)cc2cnc(NC3CCOCC3)nc21 [RO5027956-000]?
A: potency estimated from few doses [1, 15]: 2170 nM; potency estimated from few doses [2, 15]: 1060 nM; potency estimated from few doses [3, 15]: 55.9 nM; potency estimated from few doses [4, 15]: 1310 nM

Q: With Cc1ccccc1C1=C(c2cn(C)c3ccccc23)C(=O)NC1=O [RO0317612-000] as the compound, how does the potency estimated from few doses ([5]; CATDS: 0.15228633777300399) read?
A: 952 nM

Q: With O=C1N=C(NCc2ccccc2Br)S/C1=C\c1ccc2ncccc2c1 [RO4506918-000] as the compound, how does the potency estimated from few doses ([6]; CATDS: 7.7702899171443504E-2) read?
A: 1480 nM

Q: How did the potency estimated from few doses ([6]; CATDS: 0.10247036288978301) turn out when Cn1cc(C2=C(c3c(S(C)=O)n(C)c4ccccc34)C(=O)NC2=O)c2ccccc21 (stereo not shown) [RO0317379-000] was run?
A: 1820 nM

Q: COc1cc[nH]c1/C=C1\C(=O)Nc2ccc(F)c(I)c21 [RO0281567-000] was tested. Which potency estimated from few doses ([6]; CATDS: 0.103820399985183) did it give?
A: 1830 nM

Q: Which results are given for CN(C)c1ccc2c(c1)/C(=C/Nc1ccc(S(N)(=O)=O)cc1)C(=O)N2 [GW416469X]?
A: potency estimated from few doses ([5]; CATDS: 7.6568205350202298E-2): 1420 nM; potency estimated from few doses ([7]; CATDS: 0.16808925824439999): 245 nM

Q: Which potency estimated from few doses ([1]; compound concentrations: 100 nM and 1000 nM (sheet 'Samples'), CATDS: 1.8504555943704901E-2) does the source give for Cl.Cn1c(=O)c(Cc2ccccc2F)cc2cnc(NC3CCOCC3)nc21 [RO3305377-001] here?
A: 1380 nM

Q: And the potency estimated from few doses ([2]; compound concentrations: 100 nM and 1000 nM (sheet 'Samples'), CATDS: 2.1099204097422001E-2)?
A: 976 nM

Q: What about the potency estimated from few doses [8] of the same compound?
A: 1640 nM

Q: And the potency estimated from few doses ([4]; compound concentrations: 100 nM and 1000 nM (sheet 'Samples'), CATDS: 1.9530380694073899E-2)?
A: 1190 nM

Q: For CCn1c(-c2nonc2N)nc2cncc(C(=O)N3CC[C@H](N)C3)c21.Cl [SB-772077-B], which potency estimated from few doses [9] is on record?
A: 1450 nM

Q: And the potency estimated from few doses [10]?
A: 95.9 nM

Q: How did the potency estimated from few doses ([5]; CATDS: 0.110749292558391) turn out when NS(=O)(=O)c1cccc(-c2ccc3c(NC(=O)C4CC4)n[nH]c3c2)c1 [SB-741905] was run?
A: 1780 nM

Q: And the potency estimated from few doses ([3]; compound concentrations: 100 nM and 1000 nM (sheet 'Samples'), CATDS: 0.11088369265314001)?
A: 1780 nM

Q: And the potency estimated from few doses ([7]; CATDS: 0.24789463028651901)?
A: 301 nM

Q: With Nc1nccc(-c2ccc3c(N)n[nH]c3c2)n1 [GSK1034945A] as the compound, how does the potency estimated from few doses [11] read?
A: 1420 nM

Q: And the potency estimated from few doses [12]?
A: 2150 nM

Q: For COc1ccc(Nc2nccc(NCCNC(=O)Nc3cc(C)ccc3C)n2)cc1 [GSK1379899A], which potency estimated from few doses [13] is on record?
A: 2190 nM

Q: And the potency estimated from few doses ([5]; CATDS: 4.7532524958751397E-2)?
A: 1320 nM

Q: And the potency estimated from few doses ([7]; CATDS: 0.114925337657843)?
A: 250 nM

Q: What about the potency estimated from few doses [14] of the same compound?
A: 1150 nM
